According to PubChem BioAssay (NCATS):
Results filed as inconclusive are left out. Activity calls are given as the source filed them. Unless noted, the call rests on the fitted dose curve; in most records, active means well fitted curve in the direction sought with a large enough effect; inconclusive means small, poorly fitted or top-dose-only effect, or another doubt; inactive means no such curve, though single readings can be large; an effect the other way counts as inactive or inconclusive.

Columns and labels:
[1] = target: Cytochrome P450 1A2 (Homo sapiens) (UniProt P05177); assay: p450-cyp1a2 (AID 410; calls by dose curve;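 further: -100% = full effect of reference inhibitor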); details: recombinant CYP1A2, luciferin-ME demethylation, luminescence; series mostly up to 57 µM
Outline: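 Human CYP1A2 (20nM) demethylated Luciferin-ME at its Km (100uM) in 100mM KPO4. After 10 min compound preincubation, NADPH regeneration ran the reaction 60 min at room temperature. Luciferin was read by luminescence, normalized to 57 uM furafylline.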

[2] = Stat Signaling Pathway (AID 446; active means well fitted curve in either direction with a large enough effect, not every such curve was filed as active;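 further: ME-180 cervical cancer cells given 40 pM IL-6 alongside compound; SIE-controlled beta-lactamase reporter measured as 460/530 nm FRET emission ratio; on the % scale 0 is the no-effect control and ±100 the full control effect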); details: ME-180 SIE beta-lactamase reporter, IL-6 stimulated, 5 h; at 7.69 µM (top of the series) unless noted
Outline: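 Reporter line: ME-180 cervical carcinoma, SIE-beta-lactamase. Treatment: compound with 40 pM IL-6, 5 hrs, 37 C, in low-serum OPTI-MEM with 10 mM HEPES pH 7.3. Detection: 460/530 nm fluorescence.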

[3] = target: Glucocorticoid receptor (Homo sapiens) (UniProt P04150); assay: GR-EFC Redistribution (AID 451; calls by dose curve; further: potency means the concentration at half of the fitted maximal effect); details: CHO-K1 GR-EFC translocation, beta-gal luminescence, 2 h
Chain of Glucocorticoid receptor (Homo sapiens) (P04150 whole entry, looked up, the tested form may be a part): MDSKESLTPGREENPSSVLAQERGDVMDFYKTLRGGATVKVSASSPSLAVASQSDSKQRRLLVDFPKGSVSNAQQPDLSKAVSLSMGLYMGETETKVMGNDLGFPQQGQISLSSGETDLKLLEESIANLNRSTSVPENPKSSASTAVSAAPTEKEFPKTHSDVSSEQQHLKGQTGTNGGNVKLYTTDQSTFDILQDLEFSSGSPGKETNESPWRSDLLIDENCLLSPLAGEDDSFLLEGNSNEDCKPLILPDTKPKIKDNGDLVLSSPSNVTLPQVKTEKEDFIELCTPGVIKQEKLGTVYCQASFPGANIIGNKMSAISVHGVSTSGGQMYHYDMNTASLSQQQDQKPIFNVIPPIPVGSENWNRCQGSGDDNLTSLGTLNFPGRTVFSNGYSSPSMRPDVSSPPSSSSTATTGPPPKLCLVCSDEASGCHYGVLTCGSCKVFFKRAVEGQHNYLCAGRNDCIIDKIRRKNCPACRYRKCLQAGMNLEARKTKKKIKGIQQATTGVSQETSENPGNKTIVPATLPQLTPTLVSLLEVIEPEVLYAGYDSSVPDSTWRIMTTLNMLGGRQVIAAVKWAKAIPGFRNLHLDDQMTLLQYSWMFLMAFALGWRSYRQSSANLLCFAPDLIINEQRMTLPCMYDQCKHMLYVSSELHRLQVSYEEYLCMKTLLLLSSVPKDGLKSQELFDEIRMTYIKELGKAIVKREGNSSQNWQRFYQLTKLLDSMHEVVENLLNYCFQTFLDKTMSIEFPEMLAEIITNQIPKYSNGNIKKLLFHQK
Outline: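 Translocation of GR-ED fusion to nuclear EA restores b-gal, read by luminescence after 1 h room-temperature detection. Engineered CHO-K1 biosensor cells, 1,000/well, exposed 2 h at 37 C to titrations up to 46 uM final.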

[4] = target: Mitogen-activated protein kinase 10 (Mus musculus) (UniProt Q61831); assay: JNK3 AlphaScreen Assay (AID 530; active means well fitted curve in either direction with a large enough effect, not every such curve was filed as active;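 further: kinase came from lysate of stimulated human HepG2 cells; signal reports phosphorylation of biotinylated GST-cJun 1-79 at Ser73 with 10 µM ATP; on the % scale 0 is the no-effect control and ±100 the full control effect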); details: JNK3 lysate, c-Jun phosphorylation; series mostly up to 57.1 µM
Outline: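 Room-temperature AlphaScreen kinase assay; pre-activated HepG2 lysate as JNK3 source, biotin-GST-cJun(1-79) substrate, 10 uM ATP, compound 15 min preincubation.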

[5] = target: 3',5'-cyclic-AMP phosphodiesterase 4B (Homo sapiens) (UniProt Q07343); assay: qHTS Assay for Inhibitors of PDE-IV (AID 607; active means well fitted activation curve with a large enough effect in the main read-out, with a control signal flat, not every such curve was filed as active; further: % of control where 0% means no effect); details: HEK293 ACTOne CNG channel cells, membrane potential fluorescence; series mostly up to 22.9 µM
Chain of 3',5'-cyclic-AMP phosphodiesterase 4B (Homo sapiens) (Q07343 whole entry, looked up): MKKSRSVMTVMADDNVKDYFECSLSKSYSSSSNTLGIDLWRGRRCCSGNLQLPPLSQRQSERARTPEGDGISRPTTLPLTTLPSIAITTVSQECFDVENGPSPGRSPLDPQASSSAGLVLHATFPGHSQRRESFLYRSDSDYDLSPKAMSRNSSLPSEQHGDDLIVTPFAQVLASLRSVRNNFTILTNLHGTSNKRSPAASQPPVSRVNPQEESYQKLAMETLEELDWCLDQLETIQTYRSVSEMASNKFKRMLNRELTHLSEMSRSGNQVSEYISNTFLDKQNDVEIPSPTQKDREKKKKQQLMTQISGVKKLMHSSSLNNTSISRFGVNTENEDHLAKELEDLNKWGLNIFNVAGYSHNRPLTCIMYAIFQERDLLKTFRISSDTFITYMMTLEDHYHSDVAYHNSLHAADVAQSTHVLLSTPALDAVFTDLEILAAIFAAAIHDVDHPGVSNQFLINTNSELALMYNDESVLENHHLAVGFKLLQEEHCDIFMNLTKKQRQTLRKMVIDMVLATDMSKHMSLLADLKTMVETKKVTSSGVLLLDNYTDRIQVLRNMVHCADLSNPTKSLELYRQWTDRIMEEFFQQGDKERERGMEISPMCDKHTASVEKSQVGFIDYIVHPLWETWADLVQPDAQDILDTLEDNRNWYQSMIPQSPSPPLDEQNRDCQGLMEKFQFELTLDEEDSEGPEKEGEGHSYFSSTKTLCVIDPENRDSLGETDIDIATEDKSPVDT
Outline: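 Cell-based read-out of cAMP via a modified cyclic nucleotide-gated channel and membrane potential dye (535/590 nm) in HEK293 cells expressing PDE4 endogenously. Compounds tested up to 22.9 uM final; 100 uM RO 20-1724 reference.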

[6] = target: Cytochrome P450 2C9 (Homo sapiens) (UniProt P11712); assay: qHTS Assay for Inhibitors and Substrates of Cytochrome P450 2C9 (AID 883); details: recombinant CYP2C9, luciferin-H luminescence, 60 min; series mostly up to 57.1 µM; further: potency means the concentration at half of the fitted maximal effect; nearly all actives have a fitted effect of over 60% in size
Chain of Cytochrome P450 2C9 (Homo sapiens) (P11712 whole entry, looked up): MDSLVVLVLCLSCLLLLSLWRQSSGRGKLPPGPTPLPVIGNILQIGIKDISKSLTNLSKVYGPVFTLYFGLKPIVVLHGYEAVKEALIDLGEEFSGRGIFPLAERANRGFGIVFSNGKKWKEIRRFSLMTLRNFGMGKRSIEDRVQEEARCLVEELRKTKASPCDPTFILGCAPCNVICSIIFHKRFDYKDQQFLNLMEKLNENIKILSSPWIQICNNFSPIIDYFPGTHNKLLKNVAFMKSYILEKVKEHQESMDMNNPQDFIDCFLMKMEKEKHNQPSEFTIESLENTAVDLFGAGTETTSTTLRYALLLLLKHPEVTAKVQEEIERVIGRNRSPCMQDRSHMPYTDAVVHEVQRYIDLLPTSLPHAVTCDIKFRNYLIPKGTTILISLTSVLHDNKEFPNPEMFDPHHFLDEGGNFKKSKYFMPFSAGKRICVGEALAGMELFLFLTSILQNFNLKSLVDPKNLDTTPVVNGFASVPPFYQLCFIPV
Outline: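 Turnover of Luciferin-H (100uM, KM) by 10nM human CYP2C9 was measured over 60 min at 37C with NADPH regeneration; inhibitors and some substrates reduce luminescence. Data normalized to sulphaphenazole 57uM.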

[7] = target: Cytochrome P450 2C19 (Homo sapiens) (UniProt P33261); assay: qHTS Assay for Inhibitors and Substrates of Cytochrome P450 2C19 (AID 899); details: recombinant CYP2C19, luciferin-H EGE luminescence; series mostly up to 57.1 µM; further: potency means the concentration at half of the fitted maximal effect; nearly all actives have a fitted effect of over 60% in size
Chain of Cytochrome P450 2C19 (Homo sapiens) (P33261 whole entry, looked up): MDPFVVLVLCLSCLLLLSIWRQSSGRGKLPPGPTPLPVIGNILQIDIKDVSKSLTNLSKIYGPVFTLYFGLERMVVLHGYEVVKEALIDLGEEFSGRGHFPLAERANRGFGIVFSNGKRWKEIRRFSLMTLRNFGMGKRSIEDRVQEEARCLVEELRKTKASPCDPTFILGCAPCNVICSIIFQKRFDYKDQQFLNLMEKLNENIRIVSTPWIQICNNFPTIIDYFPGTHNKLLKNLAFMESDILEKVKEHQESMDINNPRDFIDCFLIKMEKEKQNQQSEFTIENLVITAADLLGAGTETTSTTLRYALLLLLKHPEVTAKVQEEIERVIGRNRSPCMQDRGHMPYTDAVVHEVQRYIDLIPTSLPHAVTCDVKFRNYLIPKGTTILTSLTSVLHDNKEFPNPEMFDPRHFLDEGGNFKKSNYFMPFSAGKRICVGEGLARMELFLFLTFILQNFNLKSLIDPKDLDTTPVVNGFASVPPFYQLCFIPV
Outline: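 Reactions contain 5nM enzyme, 10uM Luciferin-H EGE (KM) and 50mM KPO4; compound preincubates 10 min at 37C, NADPH regeneration starts turnover for 60 min. Luminescence after detection reagent gives activity.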

[8] = target: Cytochrome P450 2D6 (Homo sapiens) (UniProt P10635); assay: Cytochrome P450 family 2 subfamily D member 6 (CYP2D6) small molecule antagonists: luciferase biochemical (cell-free) qHTS assay (AID 1645840; active means well fitted curve in the direction sought with a large enough effect in the repeat runs; an effect the other way counts as inactive or inconclusive; further: on the % scale 0 is the no-effect control and ±100 the full control effect; nearly all actives have a fitted effect of over 55% in size); details: P450-Glo CYP2D6 enzyme, luciferin luminescence, 1 h; series mostly up to 57.4 µM
Chain of Cytochrome P450 2D6 (Homo sapiens) (P10635 whole entry, looked up): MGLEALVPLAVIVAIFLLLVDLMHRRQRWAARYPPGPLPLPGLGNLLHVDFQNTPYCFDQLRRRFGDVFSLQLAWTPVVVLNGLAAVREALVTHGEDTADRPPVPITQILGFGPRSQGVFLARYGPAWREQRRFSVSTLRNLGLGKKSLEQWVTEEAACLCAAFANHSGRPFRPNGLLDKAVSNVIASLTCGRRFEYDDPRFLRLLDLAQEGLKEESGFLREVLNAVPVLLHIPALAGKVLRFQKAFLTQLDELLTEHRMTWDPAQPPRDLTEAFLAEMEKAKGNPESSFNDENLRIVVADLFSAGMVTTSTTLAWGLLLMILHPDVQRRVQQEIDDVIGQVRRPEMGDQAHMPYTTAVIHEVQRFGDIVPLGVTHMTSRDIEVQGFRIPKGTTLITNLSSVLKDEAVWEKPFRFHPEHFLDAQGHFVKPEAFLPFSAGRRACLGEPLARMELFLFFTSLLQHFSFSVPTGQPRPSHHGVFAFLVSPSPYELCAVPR
Outline: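 P450-Glo luminescent screen: recombinant CYP2D6 enzyme–proluciferin substrate mix preincubated with compound 10 min at room temperature, then NADPH regeneration added for 1 h at room temperature. Detection reagent added for 20 min; luciferin light read as relative luminescence units.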

[9] = Primary qHTS for inhibitors of nuclear receptor binding SET domain protein 2 (NSD2) in an isogenic RCH-ACV NSD2 p.E1099K mutant (9B) (AID 1645876); details: RCH-ACV (leukaemia line) NSD2 E1099K (9B) viability, CellTiter-Glo, 72 h; series mostly up to 44.9 µM; further: potency means the concentration at half of the fitted maximal effect; nearly all actives have a fitted effect of over 70% in size
[10] = target: Catechol O-methyltransferase (Homo sapiens) (UniProt P21964); assay: Confirmatory Screen for Target Class Profiling of Small Molecule Inhibitors of Methyltransferases (AID 1745852; calls by dose curve; further: potency means the concentration at half of the fitted maximal effect); details: MTase-Glo luminescence, SAH detection, recombinant enzyme; measured here: COMT max response; stronger effect = lower value
Chain of Catechol O-methyltransferase (Homo sapiens) (P21964 whole entry, looked up): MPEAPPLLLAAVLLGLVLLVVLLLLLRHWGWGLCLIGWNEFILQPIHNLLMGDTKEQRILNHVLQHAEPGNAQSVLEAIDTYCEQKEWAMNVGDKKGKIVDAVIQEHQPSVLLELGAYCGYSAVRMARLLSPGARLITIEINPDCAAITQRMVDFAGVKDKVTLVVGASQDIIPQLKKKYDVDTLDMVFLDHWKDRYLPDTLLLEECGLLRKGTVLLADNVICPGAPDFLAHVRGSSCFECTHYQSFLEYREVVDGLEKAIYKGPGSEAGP

[11] = target: Guanidinoacetate N-methyltransferase (Homo sapiens) (UniProt Q14353); assay: as above; details: MTase-Glo luminescence, SAH detection, recombinant enzyme; activity change, negative = inhibition: at 57.3 µM (top of the series)
[12] = target: Nicotinamide N-methyltransferase (Homo sapiens) (UniProt P40261); assay: as above; details: MTase-Glo luminescence, SAH detection, recombinant enzyme; measured here: NNMT max response; stronger effect = lower value
Chain of Nicotinamide N-methyltransferase (Homo sapiens) (P40261 whole entry, looked up): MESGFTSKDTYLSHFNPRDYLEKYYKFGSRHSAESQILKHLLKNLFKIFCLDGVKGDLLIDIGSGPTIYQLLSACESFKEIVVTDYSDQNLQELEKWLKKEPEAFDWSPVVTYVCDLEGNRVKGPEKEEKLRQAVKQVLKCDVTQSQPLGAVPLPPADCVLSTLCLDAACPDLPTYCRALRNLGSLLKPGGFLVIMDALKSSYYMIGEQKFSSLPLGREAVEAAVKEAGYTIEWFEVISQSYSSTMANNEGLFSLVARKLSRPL

[13] = target: Phenylethanolamine N-methyltransferase (Homo sapiens) (UniProt P11086); assay: as above; details: MTase-Glo luminescence, SAH detection, recombinant enzyme; measured here: PNMT max response; stronger effect = lower value
Chain of Phenylethanolamine N-methyltransferase (Homo sapiens) (P11086 whole entry, looked up): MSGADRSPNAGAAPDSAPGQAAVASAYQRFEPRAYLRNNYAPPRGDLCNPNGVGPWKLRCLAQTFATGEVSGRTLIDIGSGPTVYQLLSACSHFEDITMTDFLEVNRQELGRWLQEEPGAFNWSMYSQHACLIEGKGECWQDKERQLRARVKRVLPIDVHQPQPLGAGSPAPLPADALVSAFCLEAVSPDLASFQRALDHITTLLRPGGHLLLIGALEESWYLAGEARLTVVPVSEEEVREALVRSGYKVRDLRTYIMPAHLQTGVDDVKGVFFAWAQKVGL

[14] = target: Phospholipid hydroperoxide glutathione peroxidase GPX4 (Homo sapiens) (UniProt P36969); assay: Primary qHTS Assay for Inhibitors of Recombinant Selenoprotein Glutathione Peroxidase 4 (GPX4) (AID 1845192); details: recombinant GPX4, GR-coupled NADPH fluorescence, 15 min; series mostly up to 50 µM; further: on the % scale 0 is the no-effect control and ±100 the full control effect; nearly all actives have a fitted effect of over 65% in size
Chain of Phospholipid hydroperoxide glutathione peroxidase GPX4 (Homo sapiens) (P36969 whole entry, looked up): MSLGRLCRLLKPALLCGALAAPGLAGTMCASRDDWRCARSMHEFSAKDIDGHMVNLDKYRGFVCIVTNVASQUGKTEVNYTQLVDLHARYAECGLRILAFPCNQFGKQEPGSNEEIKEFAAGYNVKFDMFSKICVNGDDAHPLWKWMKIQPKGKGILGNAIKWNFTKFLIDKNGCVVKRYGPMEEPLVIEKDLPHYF
Outline: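 NADPH consumption, followed by fluorescence at 340/450 nm between 0 and 15 min, reports GPX4 activity via coupled glutathione reductase (100 nM). Enzyme 200 nM was pre-exposed to compound 30 min; 0.5 mM cumene hydroperoxide and 1 mM GSH served as substrates.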

[15] = target: Cytochrome P450 3A4 (Homo sapiens) (UniProt P08684); assay: qHTS Assay for Inhibitors and Substrates of Cytochrome P450 3A4 (AID 884); details: recombinant CYP3A4, Luciferin-PPXE luminescence; series mostly up to 57.1 µM; further: potency means the concentration at half of the fitted maximal effect; nearly all actives have a fitted effect of over 50% in size
Chain of Cytochrome P450 3A4 (Homo sapiens) (P08684 whole entry, looked up): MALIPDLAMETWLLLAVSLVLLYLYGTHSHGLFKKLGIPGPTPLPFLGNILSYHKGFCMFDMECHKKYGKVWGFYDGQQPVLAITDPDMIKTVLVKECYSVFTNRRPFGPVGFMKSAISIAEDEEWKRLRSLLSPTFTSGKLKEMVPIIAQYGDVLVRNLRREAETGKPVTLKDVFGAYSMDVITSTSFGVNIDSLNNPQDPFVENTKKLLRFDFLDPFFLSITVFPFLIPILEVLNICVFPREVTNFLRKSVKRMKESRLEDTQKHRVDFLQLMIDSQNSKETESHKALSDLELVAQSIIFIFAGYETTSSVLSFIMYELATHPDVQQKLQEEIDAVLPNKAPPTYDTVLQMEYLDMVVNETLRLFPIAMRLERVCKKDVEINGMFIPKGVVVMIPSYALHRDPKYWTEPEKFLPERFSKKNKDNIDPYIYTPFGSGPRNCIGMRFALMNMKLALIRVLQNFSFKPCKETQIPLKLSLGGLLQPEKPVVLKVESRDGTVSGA
Outline: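 20 nM human CYP3A4 with 25 uM Luciferin-PPXE (at KM) in 200 mM KPO4, preincubated 10 min with compound; NADPH regeneration started a 60 min RT reaction. Luciferin detected by luminescence, normalized to 57 uM ketoconazole as full inhibition.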

[16] = target: DNA dC->dU-editing enzyme APOBEC-3G (Homo sapiens) (UniProt Q9HC16); assay: qHTS for inhibitors of Vif-A3G interactions: Validation (AID 588379); details: Vif-A3G protein interaction assay; series mostly up to 46.1 µM; further: 0% is about no effect
Chain of DNA dC->dU-editing enzyme APOBEC-3G (Homo sapiens) (Q9HC16 whole entry, looked up): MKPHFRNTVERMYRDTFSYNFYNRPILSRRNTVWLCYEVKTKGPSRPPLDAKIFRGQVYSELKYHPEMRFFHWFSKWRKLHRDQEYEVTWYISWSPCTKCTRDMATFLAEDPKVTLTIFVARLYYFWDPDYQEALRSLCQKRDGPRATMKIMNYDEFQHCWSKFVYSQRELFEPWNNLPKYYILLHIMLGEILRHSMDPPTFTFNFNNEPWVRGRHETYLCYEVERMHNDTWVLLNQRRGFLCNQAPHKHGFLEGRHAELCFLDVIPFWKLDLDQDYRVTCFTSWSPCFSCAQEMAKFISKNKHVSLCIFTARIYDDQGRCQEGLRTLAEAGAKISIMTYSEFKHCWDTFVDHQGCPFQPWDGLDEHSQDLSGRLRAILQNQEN
Outline: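 HeLa cells stably expressing Vif and A3G-eYFP, 700 cells/well, incubated overnight at 37 deg C, then exposed to compound overnight at 37 deg C. Inhibition of Vif-mediated degradation read as increased yellow fluorescence (Ex 488/Em 500-530) by laser-scanning cytometry.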

In the case of `CC(C)=CCc1c2c(c3occ(-c4ccc(O)c(O)c4)c(=O)c3c1O)C=CC(C)(C)O2`, the activity change, negative = inhibition [1] is reported as -3% [at 2.29 µM] (inactive), the activity, negative = inhibition [2] is reported as -4.46% (inactive) and the Potency [3] is reported as > 9.22 µM (inactive). The activity change, negative = inhibition [4] was -1.7% [at 11.4 µM] (inactive), the Potency [5] was “inactive” and the Potency [6] was 3.16 µM (active). For the same compound, the Potency [7] was 2 µM (active).

For `COc1cc(C(=O)O)ccc1NC(=O)[C@@H]1N[C@@H](CC(C)(C)C)[C@](C#N)(c2ccc(Cl)cc2F)[C@H]1c1cccc(Cl)c1F`, the Potency [8] was “inactive”, the Potency [9] was 0.209 µM (active) and the activity [10] was -3.62%. The Potency [11] was 34.1 µM (active), the activity [12] was -47.6% and the activity [13] was -14.4%.

In the case of `CN(C)c1cc(NC(=O)CNC(C)(C)C)c(O)c2c1C[C@H]1C[C@H]3[C@H](N(C)C)C(=O)C(C(N)=O)=C(O)[C@]3(O)C(=O)C1=C2O`, the Potency [14] is reported as “inactive”.

With `O=C1CC(c2ccc(O)cc2)Oc2ccccc21` (stereo unspecified) the Potency [15] was 25.1 µM (active).

With `O=C1CC(c2ccc(O)cc2)Oc2cc(O)cc(O)c21` (stereo unspecified) the outcome [16] was “inactive”.
